From PubChem BioAssay (EPA / NIEHS)
“And” between values parts separate entries of the source, which are not always exact repeats. Equal entries are not always repeated. Results filed as inconclusive are left out. The source holds several records for some structures; these can differ, active in one and inactive in another. The source made the active and inactive calls. Rule for the calls, unless noted: active = hit-call score of the fitted dose curve at least 0.9, where 1 is the maximum; inactive = score below 0.9.

Columns and labels:
[1] = read-out: succinate dehydrogenase complex iron sulfur subunit B (SDHB), SDHB (gene 6390); test: LTEA_HepaRG_SDHB: Life Technologies and Expression Analysis (LTEA) Assay for succinate dehydrogenase complex iron sulfur subunit B (SDHB) using HepaRG (AID 2283528); settings: mRNA level, 48 h; actives raise or lower the signal
Method in brief: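 HepaRG cells (~100,000/well, plated 48 h) exposed in duplicate for 48 h in serum-free induction medium to 8-point half-log series from 100 uM in 0.5% DMSO; mRNA by qRT-PCR normalised to ACTB, GAPDH, POLR2A; bidirectional fit versus DMSO.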

[2] = read-out: Signal transducer and activator of transcription 3 (Homo sapiens) (UniProt P40763); test: LTEA_HepaRG_STAT3: Life Technologies and Expression Analysis (LTEA) Assay for Signal transducer and activator of transcription (STAT3) using HepaRG (AID 2283529); settings: mRNA level, 48 h; actives raise or lower the signal
Method in brief: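 Differentiated HepaRG cells, serum-free induction medium, dosed 48 h in duplicate, 8 half-log concentrations from 100 uM in 0.5% DMSO. STAT3 mRNA by qRT-PCR, normalised to ACTB, GAPDH, POLR2A; bidirectional fit versus DMSO.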

[3] = read-out: solute carrier (SLCO1B1), SLCO1B1 (gene 10599); test: LTEA_HepaRG_SLCO1B1: Life Technologies and Expression Analysis (LTEA) Assay for solute carrier (SLCO1B1) using HepaRG (AID 2283530); settings: mRNA level, 48 h; actives raise or lower the signal
Method in brief: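 Differentiated human HepaRG cells, plated 48 h, switched to serum-free induction medium and exposed in duplicate for 48 h to 8 half-log concentrations (top 100 uM) in 0.5% DMSO. SLCO1B1 mRNA by TaqMan qRT-PCR, normalized to ACTB/GAPDH/POLR2A.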

[4] = read-out: sulfotransferase 2A1 (SULT2A1), SULT2A1 (gene 6822); test: LTEA_HepaRG_SULT2A1: Life Technologies and Expression Analysis (LTEA) Assay for sulfotransferase 2A1 (SULT2A1) using HepaRG (AID 2283531); settings: mRNA level, 48 h; actives raise or lower the signal
Method in brief: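 Differentiated human HepaRG cells in serum-free induction medium were exposed for 48 h to eight half-log concentrations (top 100 uM, 0.5% DMSO). SULT2A1 mRNA was measured by qRT-PCR, normalized to ACTB, GAPDH and POLR2A, and fitted bidirectionally against DMSO.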

[5] = read-out: Transforming Growth Factor (TGFA), TGFA (gene 7039); test: LTEA_HepaRG_TGFA: Life Technologies and Expression Analysis (LTEA) Assay for Transforming Growth Factor (TGFA) using HepaRG (AID 2283532); settings: mRNA level, 48 h; actives raise or lower the signal
Method in brief: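 Differentiated HepaRG cells exposed 48 hours in serum-free induction medium, 0.5% DMSO vehicle, 8-point half-log series from 100 uM, in duplicate. TGFA mRNA by TaqMan qRT-PCR, normalised to ACTB, GAPDH, POLR2A; bidirectional fit versus DMSO.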

[6] = read-out: Transforming Growth Factor (TGFB1), TGFB1 (gene 7040); test: LTEA_HepaRG_TGFB1: Life Technologies and Expression Analysis (LTEA) Assay for Transforming Growth Factor (TGFB1) Transporter using HepaRG (AID 2283533); settings: mRNA level, 48 h; actives raise or lower the signal
Method in brief: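 Differentiated human HepaRG cells in serum-free induction medium were exposed in duplicate for 48 h to eight concentrations (top 100 uM, half-log steps, 0.5% DMSO). TGFB1 mRNA was quantified by qRT-PCR, normalized to ACTB, GAPDH, POLR2A, and fitted bidirectionally against DMSO.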

[7] = read-out: TIMP1, TIMP1 (gene 7076); test: LTEA_HepaRG_TIMP1: Life Technologies and Expression Analysis (LTEA) Assay for TIMP1 using HepaRG (AID 2283534); settings: mRNA level, 48 h; actives raise or lower the signal;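 note: TaqMan qRT-PCR signal normalized to ACTB GAPDH and POLR2A housekeeping genes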
Method in brief: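 Differentiated human HepaRG cells in serum-free induction medium were exposed 48 h to chemicals (8 half-log concentrations, top 100 uM, 0.5% DMSO). TIMP1 mRNA was quantified by TaqMan qRT-PCR, normalized to ACTB/GAPDH/POLR2A; bidirectional fit versus DMSO.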

[8] = read-out: Tumor necrosis factor receptor 1 (TNFRSF1A), TNFRSF1A (gene 7132); test: LTEA_HepaRG_TNFRSF1A: Life Technologies and Expression Analysis (LTEA) Assay for Tumor necrosis factor receptor 1 (TNFRSF1A) using HepaRG (AID 2283535); settings: mRNA level, 48 h; actives raise or lower the signal
Method in brief: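 Differentiated human HepaRG cells were exposed in duplicate for 48 h in serum-free induction medium to eight concentrations (top 100 uM, half-log steps, 0.5% DMSO). TNFRSF1A mRNA was quantified by qRT-PCR, normalized to ACTB, GAPDH and POLR2A, then fitted bidirectionally against DMSO.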

[9] = read-out: Thyroid Hormone Responsive (THRSP), THRSP (gene 7069); test: LTEA_HepaRG_THRSP: Life Technologies and Expression Analysis (LTEA) Assay for Thyroid Hormone Responsive (THRSP) using HepaRG (AID 2283536); settings: mRNA level, 48 h; actives raise or lower the signal
Method in brief: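 Differentiated HepaRG cells treated 48 h in serum-free induction medium with 8 half-log concentrations up to 100 uM (0.5% DMSO), duplicates. THRSP mRNA by TaqMan qRT-PCR normalised to ACTB, GAPDH, POLR2A; bidirectional fit versus DMSO.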

[10] = read-out: Cellular tumor antigen p53 (Homo sapiens) (UniProt P04637); test: LTEA_HepaRG_TP53: Life Technologies and Expression Analysis (LTEA) Assay for Tumor Protein P53 (TP53) using HepaRG (AID 2283537); settings: mRNA level, 48 h; actives raise or lower the signal
Method in brief: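 Differentiated HepaRG cells in serum-free induction medium exposed 48 h in duplicate to 8 half-log concentrations, top 100 uM, 0.5% DMSO. TP53 mRNA by TaqMan qRT-PCR (Fluidigm), normalized to ACTB, GAPDH, POLR2A; fitted bidirectionally versus DMSO.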

[11] = read-out: UDP glucuronosyltransferase (UGT1A1), UGT1A1 (gene 54658); test: LTEA_HepaRG_UGT1A1: Life Technologies and Expression Analysis (LTEA) Assay for UDP glucuronosyltransferase (UGT1A1) using HepaRG (AID 2283538); settings: mRNA level, 48 h; actives raise or lower the signal
Method in brief: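 Readout is UGT1A1 transcript level by qRT-PCR, normalized to three housekeeping genes, after 48 h chemical treatment of HepaRG cells. Concentrations ran from 100 uM down in half-log steps with 0.5% DMSO, and gain or loss relative to DMSO was fitted.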

[12] = read-out: UDP glucuronosyltransferase (UGT1A6), UGT1A6 (gene 54578); test: LTEA_HepaRG_UGT1A6: Life Technologies and Expression Analysis (LTEA) Assay for UDP glucuronosyltransferase (UGT1A6) using HepaRG (AID 2283539); settings: mRNA level, 48 h; actives raise or lower the signal
Method in brief: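 Human HepaRG cells were dosed for 48 h in serum-free induction medium with 0.5% DMSO vehicle, eight-point half-log series from 100 uM, in duplicate. UGT1A6 mRNA was measured by qRT-PCR, normalized to ACTB, GAPDH, POLR2A, and fitted bidirectionally against DMSO.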

[13] = LTEA_HepaRG_LDH_cytotoxicity: Cytotoxicity Assessment in the Life Technologies and Expression Analysis (LTEA) Assay (AID 2283563; active = hit-call score of the fitted dose curve at least 0.9, where 1 is the maximum)
Method in brief: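 Differentiated human HepaRG cells, plated 48 h beforehand, were switched to serum-free induction medium and exposed for 48 h to eight half-log concentrations (top 100 uM) in 0.5% DMSO. LDH was measured in spent medium; activity was fitted relative to DMSO vehicle.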

[14] = TOX21_p53_BLA_p2_viability: Viability Assessment in the Tox21 HCT-116 p53 Agonism Beta-lactamase Assay, Phase 2 (AID 2283591; active = hit-call score of the fitted dose curve at least 0.9, where 1 is the maximum;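 note: compound exposure lasted 16 h at 37 °C; actives lower the ATP signal meaning cytotoxicity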)
Method in brief: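 HCT116 p53-bla cells, 4000/well, dosed after 5 h plating (217-fold dilution of DMSO stocks) and incubated 16 h at 37C. Viability taken as cellular ATP by CellTiter-Glo luminescence after 30 min RT; signal loss marks cytotoxicity.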

[15] = TOX21_p53_BLA_p3_viability: Viability Assessment in the Tox21 HCT-116 p53 Agonism Beta-lactamase Assay, Phase 3 (AID 2283593; active = hit-call score of the fitted dose curve at least 0.9, where 1 is the maximum;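 note: cells exposed to compound for 16 h before reading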)
Method in brief: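 HCT116 cells, 4000/well, dosed 5 h after plating by pin transfer (217-fold dilution from DMSO stock) and incubated 16 h at 37C, 5% CO2. Viability read as ATP luminescence with CellTiter-Glo after 30 min at room temperature.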

[16] = target: Cellular tumor antigen p53 (Homo sapiens) (UniProt P04637); test: TOX21_p53_BLA_p2_ratio: Tox21 HCT-116 p53 Agonism Beta-lactamase Assay, Ratio, Phase 2 (AID 2283592; active = hit-call score of the fitted dose curve at least 0.9, where 1 is the maximum)
Sequence of Cellular tumor antigen p53 (Homo sapiens) (P04637 whole entry, looked up): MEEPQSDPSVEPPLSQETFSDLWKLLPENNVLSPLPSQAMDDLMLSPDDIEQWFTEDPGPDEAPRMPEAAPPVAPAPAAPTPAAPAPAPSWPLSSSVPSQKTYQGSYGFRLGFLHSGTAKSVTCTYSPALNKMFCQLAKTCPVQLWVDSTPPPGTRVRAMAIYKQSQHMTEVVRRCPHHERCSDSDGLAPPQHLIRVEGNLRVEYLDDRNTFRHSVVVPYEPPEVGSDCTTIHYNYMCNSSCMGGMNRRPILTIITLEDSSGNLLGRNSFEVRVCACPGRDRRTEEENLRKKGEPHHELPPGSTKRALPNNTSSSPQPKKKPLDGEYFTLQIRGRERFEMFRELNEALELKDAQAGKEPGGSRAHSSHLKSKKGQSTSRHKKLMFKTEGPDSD
Method in brief: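 HCT116 cells carrying a p53-responsive beta-lactamase reporter were plated, incubated 5 h at 37C, then dosed with compounds in DMSO (217-fold dilution) for 16 h. CCF4-AM substrate was added for 2 h at room temperature; the 460/530 nm emission ratio gave gain-of-signal activity relative to DMSO.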

[17] = target: Cellular tumor antigen p53 (Homo sapiens) (UniProt P04637); test: TOX21_p53_BLA_p3_ratio: Tox21 HCT-116 p53 Agonism Beta-lactamase Assay, Ratio, Phase 3 (AID 2283596; active = hit-call score of the fitted dose curve at least 0.9, where 1 is the maximum)
Method in brief: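 HCT116 p53-bla cells (4000/well) given compound in DMSO (217-fold dilution) after 5 h, incubated 16 h at 37C. CCF4-AM substrate 2 h at room temperature; 460/530 nm emission ratio, gain fitted against DMSO.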

[18] = TOX21_p53_BLA_p4_viability: Viability Assessment in the Tox21 HCT-116 p53 Agonism Beta-lactamase Assay, Phase 4 (AID 2283597; active = hit-call score of the fitted dose curve at least 0.9, where 1 is the maximum;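 note: hits lower the luminescence signal meaning cytotoxicity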)
Method in brief: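 HCT116 p53-bla cells (4000/well) rested 5 h at 37C, then received compounds in DMSO (217-fold dilution) for 16 h at 37C, 5% CO2. CellTiter-Glo was added after the CCF4-AM read, and luminescence was read after 30 min at room temperature.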

Measured: AC50

Sequence of Signal transducer and activator of transcription 3 (Homo sapiens) (P40763 whole entry, looked up): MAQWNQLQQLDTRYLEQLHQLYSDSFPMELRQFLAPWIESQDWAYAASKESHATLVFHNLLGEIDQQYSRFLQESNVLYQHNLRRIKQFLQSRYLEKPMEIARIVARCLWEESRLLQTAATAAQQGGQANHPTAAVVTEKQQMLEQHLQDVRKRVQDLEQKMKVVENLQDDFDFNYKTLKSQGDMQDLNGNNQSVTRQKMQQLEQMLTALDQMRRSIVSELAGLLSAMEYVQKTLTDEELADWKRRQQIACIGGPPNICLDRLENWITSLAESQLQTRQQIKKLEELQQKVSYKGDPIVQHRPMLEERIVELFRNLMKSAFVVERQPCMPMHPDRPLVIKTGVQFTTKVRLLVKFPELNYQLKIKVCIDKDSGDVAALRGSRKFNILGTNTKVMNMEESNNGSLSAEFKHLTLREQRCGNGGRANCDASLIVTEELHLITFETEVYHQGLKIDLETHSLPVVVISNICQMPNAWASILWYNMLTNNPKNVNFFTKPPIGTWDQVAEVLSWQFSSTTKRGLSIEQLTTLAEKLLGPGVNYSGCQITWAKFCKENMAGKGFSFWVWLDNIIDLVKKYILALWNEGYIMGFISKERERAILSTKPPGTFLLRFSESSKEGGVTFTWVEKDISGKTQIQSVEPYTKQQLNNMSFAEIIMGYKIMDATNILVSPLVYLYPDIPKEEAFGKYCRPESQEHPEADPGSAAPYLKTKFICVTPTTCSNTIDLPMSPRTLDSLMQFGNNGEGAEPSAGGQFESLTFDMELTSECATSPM

CO[C@@H]1COCC[C@@H]1N[C@@H]1CC[C@@](C(=O)N2CCc3ncc(C(F)(F)F)cc3C2)(C(C)C)C1
not listed: [16] | [17] | [18]
inactive: all other assays above

Oc1ccccc1O
active: [15] 74.5 µM | [18] 70.9 µM and 46.5 µM
inactive: [1] | [2] | [3] | [4] | [5] | [6] | [7] | [8] | [9] | [10] | [11] | [12] | [13] | [14] | [16] | [15] | [17]
